# Inconclusive results are not listed. The source made the active and inactive calls. Rule for the calls, unless noted: active = hit-call score of the fitted dose curve at least 0.9, where 1 is the maximum; inactive = score below 0.9.
# Columns and labels:
# [1] = ATG_M_06_TRANS: Attagene TRANS-FACTORIAL HepG2 Assay for M06 Transcription Factor (Internal Marker) (AID 2282983; active = hit-call score of the fitted dose curve at least 0.9, where 1 is the maximum;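 note: reporter transcript level by RT-PCR then capillary electrophoresis fluorescence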); details: HepG2 Attagene TRANS M06 internal marker reporter
# Procedure, shortened: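 Read-out: fluorescent reporter cDNA fragments resolved by capillary electrophoresis after RT-PCR and HpaI cut. Source cells were HepG2 carrying transfected multi-reporter GAL4 constructs, dosed 24 h. Increase over DMSO control analysed.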
# [2] = target: Nuclear receptor subfamily 4 group A member 2 (Homo sapiens) (UniProt P43354); experiment: ATG_NURR1_TRANS: Attagene TRANS-FACTORIAL HepG2 Assay for human Nuclear Receptor Related Protein 1 (NURR1) (AID 2282985; active = hit-call score of the fitted dose curve at least 0.9, where 1 is the maximum); details: HepG2 Attagene TRANS reporter, mRNA readout
# Procedure, shortened: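 Reporter transcript induction, measured by RT-PCR with fluorescent labelling, HpaI digestion and capillary electrophoresis, after 24 hr dosing of human HepG2 cells transiently expressing an exogenous NR-Gal4 fusion with GAL4-UAS-driven reporters; DMSO as baseline.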
# [3] = target: Transcriptional activator Myb (Homo sapiens) (UniProt P10242); experiment: ATG_Myb_CIS: Attagene CIS-FACTORIAL HepG2 Assay for human Myeloblastosis (Myb) Proto-Oncogene Transcription Factor (AID 2282986); details: HepG2 Attagene CIS-FACTORIAL Myb reporter transcription; actives raise or lower the signal
# Procedure, shortened: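 Using HepG2 liver cells bearing transiently transfected cis-promoter reporter constructs, the assay measures induction or loss of reporter mRNA after 24 hours of dosing. Detection used fluorescently labeled RT-PCR products separated by capillary electrophoresis.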
# [4] = target: Nuclear respiratory factor 1 (Homo sapiens) (UniProt Q16656); experiment: ATG_NRF1_CIS: Attagene CIS-FACTORIAL HepG2 Assay for human Nuclear Respiratory Factor 1 (NRF1) Orphan Gene (AID 2282987); details: HepG2 NRF1 cis-element reporter, Attagene multiplex; actives raise or lower the signal
# Procedure, shortened: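 Reporter mRNA induction or loss in HepG2 cells after 24 h dosing; cis-regulated reporter constructs report endogenous transcription-factor activity. Quantified by RT-PCR/capillary electrophoresis fluorescence, DMSO-referenced.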
# [5] = ATG_NFI_CIS: Attagene CIS-FACTORIAL HepG2 Assay for human Nuclear Factor I (NFI) (AID 2282989); details: HepG2 cis-regulatory reporter, NFI response element transcription; actives raise or lower the signal
# Procedure, shortened: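 Cells: human liver HepG2, transiently transfected with promoter-regulated reporter transcription units. Exposure 24 h. Detection: fluorescent RT-PCR products separated by capillary electrophoresis, normalised to DMSO negative control.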
# [6] = target: Myc proto-oncogene protein (Homo sapiens) (UniProt P01106); experiment: ATG_Myc_CIS: Attagene CIS-FACTORIAL HepG2 Assay for human Myelocytomatosis (Myc) Proto-Oncogene Transcription Factor (AID 2282990); details: HepG2, Attagene cis-reporter transcription factor activity; actives raise or lower the signal
# Procedure, shortened: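 After 24 h chemical treatment of HepG2 cells carrying multiplexed cis-regulated reporter constructs, reporter transcripts quantified by RT-PCR and capillary electrophoresis of fluorescent fragments. Gain or loss fitted against DMSO baseline.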
# [7] = ATG_NF_kB_CIS: Attagene CIS-FACTORIAL HepG2 Assay for human Nuclear Factor Kappa B (NF-kB) (AID 2282991); details: HepG2 Attagene cis-factorial NF-kB reporter mRNA; actives raise or lower the signal
# Procedure, shortened: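 DMSO served as negative control and baseline for bidirectional curve fitting. Transiently transfected HepG2 cells were dosed for 24 h, then reporter transcripts were measured by RT-PCR with capillary electrophoresis detection.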
# [8] = ATG_NRF2_ARE_CIS: Attagene CIS-FACTORIAL HepG2 Assay for human Nuclear Factor Erythroid 2 Related Factor 2 (NFR2) response to Antioxidant Response Elements (ARE) (AID 2282992); details: HepG2 Attagene ARE/NRF2 reporter, transcription factor activity; actives raise or lower the signal;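 for AC50: reporter mRNA level measured by RT-PCR and capillary electrophoresis fluorescence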
# Procedure, shortened: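 Endogenous transcription factor activity in human liver HepG2 cells is tracked via a cis-element-driven reporter within a multiplexed set. mRNA induction is read by RT-PCR and capillary electrophoresis after 24 h, with DMSO as baseline.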
# [9] = ATG_Oct_MLP_CIS: Attagene CIS-FACTORIAL HepG2 Assay for human Octamer-Binding Transcription Factor (Oct) (AID 2282993); details: HepG2 Attagene cis-factorial Oct reporter, mRNA; actives raise or lower the signal
# Procedure, shortened: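 HepG2, transient MRTU transfection, cis promoter elements; 24 h dosing; RT-PCR/CE fluorescence read-out of reporter mRNA; fit both directions vs DMSO.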
# [10] = target: Cellular tumor antigen p53 (Homo sapiens) (UniProt P04637); experiment: ATG_p53_CIS: Attagene CIS-FACTORIAL HepG2 Assay for human p53 Transcription Factor (AID 2282994); details: HepG2 p53 cis-element reporter, Attagene mRNA; actives raise or lower the signal
# Procedure, shortened: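 Steps: transfect HepG2 with multiplexed cis reporter constructs; dose chemicals 24 h; extract RNA, reverse-transcribe, PCR-amplify reporter sequences; FAM-label, HpaI-digest, resolve fragments by CE. Activity fitted both directions relative to DMSO.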
# [11] = target: human Peroxisome Proliferator-activated Receptor alpha (PPARa), PPARA (gene 5465) (UniProt Q07869); experiment: ATG_PPARa_TRANS: Attagene TRANS-FACTORIAL HepG2 Assay for human Peroxisome Proliferator-activated Receptor alpha (PPARa) (AID 2283001; active = hit-call score of the fitted dose curve at least 0.9, where 1 is the maximum)
# Procedure, shortened: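 Reporter transcripts quantified by RT-PCR plus capillary electrophoresis after 24 h treatment, fitted upward relative to DMSO. Cells: human HepG2 transiently carrying multiple GAL4-UAS reporter units driven by NR-Gal4 chimeras.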
# [12] = target: human Retinoic Acid Receptor beta (RARb), RARB (gene 5915) (UniProt P10826); experiment: ATG_RARb_TRANS: Attagene TRANS-FACTORIAL HepG2 Assay for human Retinoic Acid Receptor beta (AID 2283004; active = hit-call score of the fitted dose curve at least 0.9, where 1 is the maximum)
# Procedure, shortened: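 Readout is reporter mRNA induction: RNA reverse-transcribed, PCR-amplified, FAM-labelled, HpaI-cut and resolved by capillary electrophoresis. Transiently transfected HepG2 cells carrying exogenous NR–Gal4 chimeras were dosed for 24 h; activity fitted upward relative to DMSO.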
# [13] = target: human Peroxisome Proliferator-activated Receptor delta (PPARd), PPARD (gene 5467) (UniProt Q03181); experiment: ATG_PPARd_TRANS: Attagene TRANS-FACTORIAL HepG2 Assay for human Peroxisome Proliferator-activated Receptor delta (PPARd) (AID 2283002; active = hit-call score of the fitted dose curve at least 0.9, where 1 is the maximum)
# Procedure, shortened: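 Read-out is induced reporter mRNA, quantified by RT-PCR with fluorescent labelling and capillary electrophoresis after 24 h dosing. Cells are HepG2 transiently carrying multiple GAL4-UAS reporter units driven by exogenous NR-GAL4 chimeras; DMSO serves as baseline.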
# [14] = BSK_3C_TissueFactor: BioMAP Diversity Plus: 3C Assay for Tissue Factor Biomarker Activity (AID 2282997); details: BioMAP 3C HUVEC, tissue factor biomarker readout; actives raise or lower the signal
# Procedure, shortened: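 HUVEC, 3C system, 24 h post-dose; Tissue Factor by ELISA; bidirectional fit vs DMSO baseline.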
# [15] = BSK_3C_uPAR: BioMAP Diversity Plus: 3C Assay for Urokinase-type plasminogen activator receptor (uPAR) Biomarker Activity (AID 2282998); details: BioMAP 3C HUVEC, uPAR biomarker ELISA; actives raise or lower the signal
# Procedure, shortened: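 A multiplexed primary-cell system built on human umbilical vein endothelium was used, with chemical present for 24 h before reading. Cell-surface uPAR was detected by ELISA; signal change in either direction counted against DMSO.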
# [16] = BSK_4H_Eotaxin3: BioMAP Diversity Plus: 4H Assay for Eotaxin 3 Biomarker Activity (AID 2283000); details: primary human endothelial cells (HUVEC); actives raise or lower the signal;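 note: CCL26 protein level quantified by ELISA in parallel with SRB cytotoxicity check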
# Procedure, shortened: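 Readout is Eotaxin-3 (CCL26) level by ELISA in primary human umbilical vein endothelial cells harvested 24 h after chemical exposure; activity fitted in both directions against DMSO control.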
# [17] = read-out: Intercellular Adhesion Molecule 1 (ICAM1), ICAM1 (gene 3383); experiment: BSK_3C_ICAM1: BioMAP Diversity Plus: 3C Assay for Intercellular Adhesion Molecule 1 (ICAM1) Biomarker Activity (AID 2283003); details: primary human endothelial cells (HUVEC); actives raise or lower the signal
# Procedure, shortened: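 ELISA readout of ICAM1 in human umbilical vein endothelial cells in the 3C system, taken 24 h post-dose. Gain or loss of signal versus DMSO was fitted in both directions, with SRB total-protein staining run in parallel.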
# Transcriptional activator Myb (Homo sapiens), sequence (P10242 whole entry, looked up): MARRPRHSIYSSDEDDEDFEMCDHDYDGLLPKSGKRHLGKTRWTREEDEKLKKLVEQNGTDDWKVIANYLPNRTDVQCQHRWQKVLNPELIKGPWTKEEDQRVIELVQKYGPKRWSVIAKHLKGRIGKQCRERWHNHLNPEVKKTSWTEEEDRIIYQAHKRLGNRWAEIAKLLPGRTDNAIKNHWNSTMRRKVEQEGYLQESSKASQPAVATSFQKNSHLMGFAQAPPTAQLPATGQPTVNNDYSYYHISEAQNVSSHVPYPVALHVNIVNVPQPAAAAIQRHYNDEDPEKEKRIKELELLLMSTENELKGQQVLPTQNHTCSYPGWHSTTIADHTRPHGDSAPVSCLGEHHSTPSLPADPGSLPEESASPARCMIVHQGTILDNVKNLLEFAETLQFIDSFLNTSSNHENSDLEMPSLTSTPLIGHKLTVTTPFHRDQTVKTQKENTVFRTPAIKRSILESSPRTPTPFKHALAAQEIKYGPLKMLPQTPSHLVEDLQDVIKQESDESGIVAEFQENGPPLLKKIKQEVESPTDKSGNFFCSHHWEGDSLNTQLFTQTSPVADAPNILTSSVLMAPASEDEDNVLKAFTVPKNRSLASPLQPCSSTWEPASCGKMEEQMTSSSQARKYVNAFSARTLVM
# Cellular tumor antigen p53 (Homo sapiens), sequence (P04637 whole entry, looked up, the tested form may be a part): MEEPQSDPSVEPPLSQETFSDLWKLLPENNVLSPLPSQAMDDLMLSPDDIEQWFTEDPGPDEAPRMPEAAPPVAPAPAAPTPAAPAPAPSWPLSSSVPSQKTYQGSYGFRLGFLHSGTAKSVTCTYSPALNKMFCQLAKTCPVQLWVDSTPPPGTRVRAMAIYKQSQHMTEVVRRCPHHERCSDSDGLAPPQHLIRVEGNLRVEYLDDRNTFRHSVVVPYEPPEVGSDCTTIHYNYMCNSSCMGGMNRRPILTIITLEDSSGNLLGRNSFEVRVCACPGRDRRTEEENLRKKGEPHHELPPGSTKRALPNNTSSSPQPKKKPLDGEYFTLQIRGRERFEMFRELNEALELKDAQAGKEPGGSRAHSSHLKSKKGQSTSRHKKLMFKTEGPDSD
# Nuclear receptor subfamily 4 group A member 2 (Homo sapiens), sequence (P43354 whole entry, looked up, the tested form may be a part): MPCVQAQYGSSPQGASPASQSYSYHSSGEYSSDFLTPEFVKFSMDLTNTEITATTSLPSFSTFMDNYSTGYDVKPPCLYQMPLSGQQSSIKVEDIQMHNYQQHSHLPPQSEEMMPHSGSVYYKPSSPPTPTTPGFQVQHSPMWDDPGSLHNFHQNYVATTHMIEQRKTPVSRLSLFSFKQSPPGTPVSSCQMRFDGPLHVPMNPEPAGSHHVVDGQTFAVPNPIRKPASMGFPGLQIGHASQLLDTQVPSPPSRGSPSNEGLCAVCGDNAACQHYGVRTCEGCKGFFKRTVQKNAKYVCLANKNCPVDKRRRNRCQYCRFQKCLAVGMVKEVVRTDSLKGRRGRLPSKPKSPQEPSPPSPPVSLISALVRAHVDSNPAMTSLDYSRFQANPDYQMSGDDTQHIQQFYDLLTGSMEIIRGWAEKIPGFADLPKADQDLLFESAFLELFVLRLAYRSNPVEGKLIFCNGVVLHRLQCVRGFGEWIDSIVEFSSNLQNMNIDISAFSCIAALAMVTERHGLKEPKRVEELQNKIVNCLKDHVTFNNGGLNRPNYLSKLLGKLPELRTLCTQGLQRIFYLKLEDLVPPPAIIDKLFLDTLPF
# Myc proto-oncogene protein (Homo sapiens), sequence (P01106 whole entry, looked up, the tested form may be a part): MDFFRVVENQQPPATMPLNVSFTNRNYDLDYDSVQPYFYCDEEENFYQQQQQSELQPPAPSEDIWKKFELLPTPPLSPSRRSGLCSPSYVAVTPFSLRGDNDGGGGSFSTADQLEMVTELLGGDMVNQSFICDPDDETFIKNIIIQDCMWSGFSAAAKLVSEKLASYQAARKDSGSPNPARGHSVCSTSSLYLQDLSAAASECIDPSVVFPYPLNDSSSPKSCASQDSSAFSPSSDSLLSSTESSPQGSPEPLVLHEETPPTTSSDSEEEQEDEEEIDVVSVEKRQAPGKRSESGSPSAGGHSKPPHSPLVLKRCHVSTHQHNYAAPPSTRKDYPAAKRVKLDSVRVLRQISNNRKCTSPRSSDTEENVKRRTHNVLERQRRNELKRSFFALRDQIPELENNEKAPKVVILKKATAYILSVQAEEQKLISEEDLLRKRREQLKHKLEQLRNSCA
# Nuclear respiratory factor 1 (Homo sapiens), sequence (Q16656 whole entry, looked up): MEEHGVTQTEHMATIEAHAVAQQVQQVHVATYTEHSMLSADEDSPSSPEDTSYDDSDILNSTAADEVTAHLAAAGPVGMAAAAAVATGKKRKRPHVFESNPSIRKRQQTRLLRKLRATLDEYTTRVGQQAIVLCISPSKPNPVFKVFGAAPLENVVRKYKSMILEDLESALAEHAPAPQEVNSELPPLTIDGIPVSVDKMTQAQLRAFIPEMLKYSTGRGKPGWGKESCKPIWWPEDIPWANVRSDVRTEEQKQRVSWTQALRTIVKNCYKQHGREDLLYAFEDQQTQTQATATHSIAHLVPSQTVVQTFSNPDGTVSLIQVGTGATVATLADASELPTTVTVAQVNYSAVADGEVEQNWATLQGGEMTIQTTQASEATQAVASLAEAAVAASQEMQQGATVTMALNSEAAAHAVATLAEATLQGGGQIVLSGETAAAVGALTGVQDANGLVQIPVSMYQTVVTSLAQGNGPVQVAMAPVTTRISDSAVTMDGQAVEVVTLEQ
# human Peroxisome Proliferator-activated Receptor alpha (PPARa), PPARA (gene 5465), sequence (Q07869 whole entry, looked up, the tested form may be a part): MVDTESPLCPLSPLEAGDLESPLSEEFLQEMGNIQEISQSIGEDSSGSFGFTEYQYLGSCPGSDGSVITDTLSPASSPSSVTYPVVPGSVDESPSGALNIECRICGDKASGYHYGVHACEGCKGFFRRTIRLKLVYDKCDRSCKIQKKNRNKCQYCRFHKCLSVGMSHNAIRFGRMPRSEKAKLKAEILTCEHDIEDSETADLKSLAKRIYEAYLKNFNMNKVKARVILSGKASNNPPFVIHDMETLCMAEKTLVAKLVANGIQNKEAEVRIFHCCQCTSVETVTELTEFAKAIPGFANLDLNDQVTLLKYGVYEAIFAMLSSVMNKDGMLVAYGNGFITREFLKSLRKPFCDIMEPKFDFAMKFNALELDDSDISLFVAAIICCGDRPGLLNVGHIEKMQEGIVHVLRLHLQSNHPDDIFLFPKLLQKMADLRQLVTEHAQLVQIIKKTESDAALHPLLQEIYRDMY
# human Peroxisome Proliferator-activated Receptor delta (PPARd), PPARD (gene 5467), sequence (Q03181 whole entry, looked up, the tested form may be a part): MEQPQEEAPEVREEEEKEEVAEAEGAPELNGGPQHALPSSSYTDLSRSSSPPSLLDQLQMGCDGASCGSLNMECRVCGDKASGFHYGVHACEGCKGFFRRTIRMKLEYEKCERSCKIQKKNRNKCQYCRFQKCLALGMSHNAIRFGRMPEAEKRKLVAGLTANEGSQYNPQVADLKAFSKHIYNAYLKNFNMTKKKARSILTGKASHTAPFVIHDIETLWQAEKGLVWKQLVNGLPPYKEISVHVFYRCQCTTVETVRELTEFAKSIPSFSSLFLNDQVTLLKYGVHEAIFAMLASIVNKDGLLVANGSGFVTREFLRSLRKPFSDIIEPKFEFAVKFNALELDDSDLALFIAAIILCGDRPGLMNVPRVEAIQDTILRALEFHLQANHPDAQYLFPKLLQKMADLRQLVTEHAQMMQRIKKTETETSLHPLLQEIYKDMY
# human Retinoic Acid Receptor beta (RARb), RARB (gene 5915), sequence (P10826 whole entry, looked up, the tested form may be a part): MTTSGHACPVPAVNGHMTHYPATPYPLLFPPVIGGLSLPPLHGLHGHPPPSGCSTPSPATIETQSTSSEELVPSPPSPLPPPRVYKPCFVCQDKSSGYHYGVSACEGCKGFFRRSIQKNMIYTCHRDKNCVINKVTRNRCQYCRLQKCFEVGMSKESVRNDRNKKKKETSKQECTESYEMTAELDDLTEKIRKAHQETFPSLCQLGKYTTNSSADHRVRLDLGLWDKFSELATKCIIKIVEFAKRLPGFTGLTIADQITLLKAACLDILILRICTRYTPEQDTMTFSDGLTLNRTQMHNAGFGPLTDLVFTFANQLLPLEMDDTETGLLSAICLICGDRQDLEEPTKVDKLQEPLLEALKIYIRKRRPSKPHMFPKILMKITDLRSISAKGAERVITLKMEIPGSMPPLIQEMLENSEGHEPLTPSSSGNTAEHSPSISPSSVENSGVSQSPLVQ
smiles,measurement,setting,value
Cc1cc(Cl)ccc1OCCCC(=O)O,outcome,[1],inactive
same,outcome,[2],inactive
same,outcome,[3],inactive
same,outcome,[4],inactive
same,outcome,[5],inactive
same,outcome,[6],inactive
same,outcome,[7],inactive
same,outcome,[8],inactive
same,outcome,[9],inactive
same,outcome,[10],inactive
same,outcome,[11],inactive
same,outcome,[12],inactive
CC(C)CC(C)(c1ccc(O)cc1)c1ccc(O)cc1,outcome,[1],inactive
same,outcome,[2],inactive
same,outcome,[3],inactive
same,AC50,[5],16.9 µM (active)
same,outcome,[6],inactive
same,outcome,[7],inactive
same,AC50,[8],11.1 µM (active)
same,AC50,[9],17 µM (active)
same,AC50,[10],11.1 µM (active)
same,outcome,[13],inactive
same,outcome,[12],inactive
BrCc1ccc(Br)cc1,outcome,[1],inactive
same,outcome,[2],inactive
same,outcome,[3],inactive
same,outcome,[5],inactive
same,outcome,[6],inactive
same,outcome,[7],inactive
same,outcome,[9],inactive
same,outcome,[10],inactive
c1ccc2c(c1)Oc1ccccc1O2,outcome,[1],inactive
same,outcome,[3],inactive
same,outcome,[5],inactive
same,outcome,[6],inactive
same,outcome,[7],inactive
same,AC50,[8],35.4 µM (active)
same,outcome,[9],inactive
same,outcome,[10],inactive
same,outcome,[11],inactive
COC(=O)Nc1cccc(OC(=O)Nc2cccc(C)c2)c1,outcome,[1],inactive
same,outcome,[3],inactive
same,outcome,[4],inactive
same,outcome,[5],inactive
same,outcome,[6],inactive
same,outcome,[7],inactive
same,outcome,[8],inactive
same,outcome,[9],inactive
same,outcome,[10],inactive
same,outcome,[13],inactive
O=C(NC(=O)c1c(F)cccc1F)Nc1cc(Cl)c(Oc2ncc(C(F)(F)F)cc2Cl)c(Cl)c1,outcome,[1],inactive
same,outcome,[2],inactive
same,outcome,[3],inactive
same,outcome,[4],inactive
same,outcome,[5],inactive
same,outcome,[7],inactive
same,AC50,[8],31.9 µM (active)
same,outcome,[9],inactive
same,outcome,[10],inactive
same,outcome,[13],inactive
C1CCC(C2CCCCC2)CC1,outcome,[1],inactive
same,outcome,[3],inactive
same,outcome,[4],inactive
same,outcome,[5],inactive
same,outcome,[6],inactive
same,outcome,[7],inactive
same,AC50,[8],23.8 µM (active)
same,outcome,[9],inactive
same,outcome,[13],inactive
CC(C)(c1ccccc1)c1cc(-n2nc3ccccc3n2)c(O)c(C(C)(C)c2ccccc2)c1,outcome,[1],inactive
same,outcome,[2],inactive
same,outcome,[3],inactive
same,outcome,[4],inactive
same,outcome,[5],inactive
same,outcome,[6],inactive
same,outcome,[7],inactive
same,outcome,[8],inactive
same,outcome,[9],inactive
same,outcome,[10],inactive
C=C(C)[C@@H]1CC=C(C=O)CC1,outcome,[1],inactive
same,outcome,[2],inactive
same,outcome,[3],inactive
same,outcome,[4],inactive
same,outcome,[5],inactive
same,outcome,[6],inactive
same,outcome,[7],inactive
same,AC50,[8],80.5 µM (active)
same,outcome,[9],inactive
same,outcome,[10],inactive
same,outcome,[13],inactive
CCCCN(CCCCO)N=O,outcome,[1],inactive
same,outcome,[3],inactive
same,outcome,[4],inactive
same,outcome,[5],inactive
same,outcome,[6],inactive
same,outcome,[7],inactive
same,outcome,[8],inactive
same,outcome,[9],inactive
same,outcome,[10],inactive
C=CC(Cl)CCl (configuration not stated),outcome,[1],inactive
same,outcome,[2],inactive
same,outcome,[3],inactive
same,outcome,[4],inactive
same,outcome,[5],inactive
same,outcome,[6],inactive
same,AC50,[8],20.2 µM (active)
same,outcome,[9],inactive
same,AC50,[14],0.0174 µM (active)
same,outcome,[15],inactive
same,outcome,[16],inactive
same,outcome,[11],inactive
same,outcome,[17],inactive

# From PubChem BioAssay (EPA / NIEHS)
